TLR9-MyD88 block: inhibitors of TLR9-MyD88 association in cells, primary screen, cell-based, CHO, BLA complementation, fluorescence | Toll-like receptor 9 (Homo sapiens) + Myeloid differentiation primary response protein … | CCF4 FRET ratio | inhibition, % at 4.98 µM | hit rate 0.21% among 340,000 | AID 504734, 2011;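 active = inhibition above the mean over all tested compounds plus 3 SD, cut at about 21% in these data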;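 also: 0% = DMSO only wells and 100% = clavulanate BLA inhibitor control wells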
HSF1 inhib: HSF1 inhibitors in luciferase reporter cells, primary screen, cell-based, NIH3T3, luminescence; AID 2098, 2009; NIH3T3-HGL HSE-luciferase, MG132-induced, luminescence 8 h; active compounds read low; hit rate 0.77% among 300,000; activity change, negative = inhibition, % at 7.5 µM (by protocol);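 active = more than half of replicate wells show activity change below -50%, luminescence cut by over half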;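 also: luciferase reports HSF-1 transcriptional activity via heat shock element; 0% = median of DMSO wells and -100% = zero luminescence signal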
HSF-1 act: HSF-1 activators, primary screen, NIH3T3-HGL cells, MG132 stress, luminescence, single point. NIH3T3-HGL HSF-1 luciferase reporter, 8 h; 100% = twice DMSO control signal. hit rate 1.7% among 300,000. AID 504408, 2011. activation, % at 9 µM;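 active = mean replicate activation of at least 50% with a set share of replicates each reaching 50%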;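 also: 0% = median of the neutral control wells and 100% = twice that signal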
NOD2 RIPK2 PPI: NOD2-RIPK2 binding disruptors in cells, primary screen, fluorescence, CHO cells, BLA complementation | hit rate 0.38% among 360,000 | Receptor-interacting serine/threonine-protein kinase 2 (Homo sapiens), O43353 | AID 624267, 2012 | inhibition, % at 4.98 µM | CCF4 ratio; in the data active = inhibition above about 21%;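 also: 0% = vehicle only and 100% = reference blocker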
TLR4 MyD88 comp: inhibitors of TLR4-MyD88 association in cells, primary screen, cell-based, HeLa CL3-4, BLA complementation, FRET ratio. Toll-like receptor 4 (Homo sapiens) + Myeloid differentiation primary response protein …. HeLa CL3-4 TLR4/MyD88 BLA complementation. inhibition, % at 8.4 µM. hit rate 0.18% among 200,000; in the data active = inhibition above about 25%;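 also: 0% = vehicle and 100% = reference inhibitor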
TLR4-MyD88 conf: TLR4-MyD88 association inhibitors, retest, confirmation, cell-based, HeLa CL3-4, BLA complementation, FRET ratio; shares compounds with TLR4 MyD88 comp; CCF4 FRET ratio; inhibition, % at 8.4 µM; hit rate 50% among 350; AID 941, 2007;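 active = mean inhibition across three repeat runs above about 25% carried over from the earlier screen, limit read from the data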;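 also: plate controls were DMSO only for no effect and clavulanic acid blocking BLA at full dose for full effect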
BLA inh HeLa: inhibits beta-lactamase activity, counter-screen to TLR4-MyD88 binding inhibitors; shares compounds with TLR4 MyD88 comp; HeLa BLA reporter, CCF4 FRET ratio; inhibition, % at 8.4 µM; hit rate 63% among 350; AID 1237;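 active = mean inhibition over three repeats above about 26% taken from the earlier screen, limit read from the data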;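 also: HeLa cells stably expressing beta-lactamase reporter as counterscreen for TLR4-MyD88 inhibitors; 0% = DMSO and 100% = clavulanic acid full inhibition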
TLR9-MyD88 conf: TLR9-MyD88 association inhibitors, retest, confirmation, cell-based, CHO, BLA complementation, fluorescence, triplicate. inhibition, % at 4.98 µM. CCF4 FRET ratio. shares compounds with TLR9-MyD88 block. AID 540250, 2011. hit rate 51% among 680;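 active = mean inhibition across three repeats above about 21% taken from the earlier screen, limit read from the data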;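 also: blue over green emission ratio reports constitutive TLR9 MyD88 association via BLA complementation; 0% = DMSO vehicle wells and 100% = clavulanate BLA inhibitor wells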
Target sequence (Q9NR96 whole entry, looked up): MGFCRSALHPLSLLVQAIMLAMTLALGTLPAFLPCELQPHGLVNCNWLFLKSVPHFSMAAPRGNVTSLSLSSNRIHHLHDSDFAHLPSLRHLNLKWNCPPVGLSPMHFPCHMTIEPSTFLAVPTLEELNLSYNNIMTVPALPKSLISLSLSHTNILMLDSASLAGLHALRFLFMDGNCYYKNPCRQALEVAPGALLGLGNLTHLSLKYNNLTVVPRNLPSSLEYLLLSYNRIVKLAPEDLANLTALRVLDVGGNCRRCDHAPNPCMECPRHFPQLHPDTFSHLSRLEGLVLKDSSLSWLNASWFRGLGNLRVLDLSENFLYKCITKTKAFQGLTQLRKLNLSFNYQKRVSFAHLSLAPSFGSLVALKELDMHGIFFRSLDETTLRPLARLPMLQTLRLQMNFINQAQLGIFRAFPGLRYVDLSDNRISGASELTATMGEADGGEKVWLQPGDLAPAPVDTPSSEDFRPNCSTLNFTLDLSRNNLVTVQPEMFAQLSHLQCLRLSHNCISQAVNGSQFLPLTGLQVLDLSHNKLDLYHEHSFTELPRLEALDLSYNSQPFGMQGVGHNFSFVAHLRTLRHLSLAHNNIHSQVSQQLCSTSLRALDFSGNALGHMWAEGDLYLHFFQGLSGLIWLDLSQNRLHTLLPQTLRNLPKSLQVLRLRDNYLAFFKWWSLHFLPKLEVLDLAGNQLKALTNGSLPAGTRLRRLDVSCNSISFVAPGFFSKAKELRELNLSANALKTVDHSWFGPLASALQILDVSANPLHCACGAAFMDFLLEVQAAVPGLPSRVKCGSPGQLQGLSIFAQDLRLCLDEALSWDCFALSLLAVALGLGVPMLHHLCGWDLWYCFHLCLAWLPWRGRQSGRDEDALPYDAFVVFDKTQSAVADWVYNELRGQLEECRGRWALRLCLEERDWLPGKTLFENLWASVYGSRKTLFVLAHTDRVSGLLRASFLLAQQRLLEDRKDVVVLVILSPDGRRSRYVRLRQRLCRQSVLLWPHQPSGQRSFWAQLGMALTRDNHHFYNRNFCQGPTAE
BLA counter: beta-lactamase reporter inhibitors in CHO cells, artefact control for TLR9-MyD88 binding inhibitor project, cell-based, fluorescence; CHO-BLA cells, CCF4 FRET ratio, BLA reporter; shares compounds with TLR9-MyD88 block; inhibition, % at 4.98 µM; hit rate 7% among 680;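 active = mean inhibition above a 50% cutoff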;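 also: counterscreen of TLR9-MyD88 hits on CMV-driven BLA in CHO-K1 cells; 0% = DMSO alone and 100% = clavulanate blocking BLA; higher means less blue over green ratio so more BLA blockade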
TLR9 CHO cytotox: CHO cell viability loss – luminescence, single concentration, cytotoxicity control for TLR9-MyD88 binding inhibitor project | shares compounds with TLR9-MyD88 block | inhibition, % at 4.98 µM | hit rate 39% among 680 | TLR9-MyD88 CHO cells cytotoxicity; in the data active = inhibition above about 11%
An asterisk follows results filed as active. Shown are actives, neighbours in structure and some others; about 2.4% of the full set was active somewhere.

Cc1ccc([C@H]2C[C@@H](n3cc(COC(=O)c4ccccc4)nn3)[C@H](O)CN2C(=O)c2cccs2)cc1 was read as TLR9-MyD88 block -4 and NOD2 RIPK2 PPI -7.
Screening COc1ccc(CS(=O)(=O)/C(Cl)=C(/Cl)C(=O)Nc2ccc(OC)nc2)cc1 returned TLR9-MyD88 block 31*, HSF1 inhib 23, HSF-1 act 37, NOD2 RIPK2 PPI 73*, TLR4 MyD88 comp 25*, TLR4-MyD88 conf 22, BLA inh HeLa 14, TLR9-MyD88 conf 32*, BLA counter 24 and TLR9 CHO cytotox 100*.
Screening Cc1nnc(SCc2cc([N+](=O)[O-])cc3c2OCOC3)n(N)c1=O returned TLR9-MyD88 block 13, HSF1 inhib -4, HSF-1 act 9, NOD2 RIPK2 PPI 6 and TLR4 MyD88 comp -12.
`Nc1ccc2c(c1)C/C(=C/c1ccco1)C2=O` gave TLR9-MyD88 block 24*, HSF1 inhib -6, HSF-1 act 11, NOD2 RIPK2 PPI 13, TLR4 MyD88 comp 32*, TLR4-MyD88 conf 26*, BLA inh HeLa 55*, TLR9-MyD88 conf 23*, BLA counter 30 and TLR9 CHO cytotox 7.
For COc1ccccc1C(=O)Nc1ccnn1C1CCN(CCCc2ccccc2)CC1 the results were TLR9-MyD88 block -2, HSF1 inhib 2, HSF-1 act 25 and NOD2 RIPK2 PPI 1.
Screening OCCNc1c2ccccc2nc2c(F)c(F)c(F)c(F)c12 returned TLR9-MyD88 block 32*, HSF1 inhib -2, HSF-1 act -10, NOD2 RIPK2 PPI 2, TLR4 MyD88 comp 69*, TLR4-MyD88 conf 84*, BLA inh HeLa 107*, TLR9-MyD88 conf 43*, BLA counter 49 and TLR9 CHO cytotox 82*.
Cc1ccc([C@H]2N[C@]3(CCCN(CC4CCCCC4)C3=O)[C@H]3C(=O)N(C)C(=O)[C@@H]23)cc1 was read as TLR9-MyD88 block -2 and NOD2 RIPK2 PPI -17.
For Cn1c(=O)c(NC2CCCCC2)c2c3c(cccc31)C(=O)c1ccccc1-2 the results were TLR9-MyD88 block 22*, NOD2 RIPK2 PPI 0, TLR4 MyD88 comp 48*, TLR4-MyD88 conf 22, BLA inh HeLa 49*, TLR9-MyD88 conf 20, BLA counter 24 and TLR9 CHO cytotox 7.
Screening CCOC(=O)/C(=C\c1cccnc1)C(=O)c1cc(C(C)=O)c(Nc2ccccc2)s1 returned TLR9-MyD88 block 41*, HSF1 inhib -93*, HSF-1 act -94, NOD2 RIPK2 PPI 89*, TLR4 MyD88 comp 49*, TLR4-MyD88 conf 53*, BLA inh HeLa 41*, TLR9-MyD88 conf 49*, BLA counter 32 and TLR9 CHO cytotox 98*.
